Assay results as given in the supplement of paper PMC9694430.
Counter-ions that a name gives are not always drawn.

Experiments:
Experiment in all cases: thermal shift delta Tm vs DMSO control; higher = stronger stabilization (binding)
Details in all cases: 12.5 µM; protein concentration 2 µM
LOC_OS01G01410-cb001 = test system: LOC_OS01G01410-cb001
Method in brief: (§1)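 Heating from 25°C to 95°C at 0.05°C/s, fluorescence was recorded for 19.5 μl wells of 2 μM E. coli-expressed, purified rice kinase domain in 100 mM potassium phosphate pH 7.5, 150 mM NaCl, 10% glycerol and 5 × SYPRO Orange with compound in DMSO. Boltzmann fits gave melting temperatures for this differential scanning fluorimetry assay. The shift reported is the mean of three replicates against the DMSO-only protein.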

LOC_OS01G02750-cb003 = test system: LOC_OS01G02750-cb003
Method in brief: as §1

LOC_OS01G10900-cb004 = test system: LOC_OS01G10900-cb004
Method in brief: as §1

LOC_OS01G13800-cb001 = test system: LOC_OS01G13800-cb001
Method in brief: as §1

LOC_OS01G14860-cb001 = test system: LOC_OS01G14860-cb001
Method in brief: as §1

LOC_OS01G21960-cb002 = test system: LOC_OS01G21960-cb002
Method in brief: as §1

LOC_OS01G39600-cb002 = test system: LOC_OS01G39600-cb002
Method in brief: as §1

LOC_OS01G48390-cb002 = test system: LOC_OS01G48390-cb002
Method in brief: as §1

LOC_OS01G51400-cb002 = test system: LOC_OS01G51400-cb002
Method in brief: as §1

LOC_OS01G52050-cb004 = test system: T1, LOC_OS01G52050-cb004
T1 sequence (whole entry): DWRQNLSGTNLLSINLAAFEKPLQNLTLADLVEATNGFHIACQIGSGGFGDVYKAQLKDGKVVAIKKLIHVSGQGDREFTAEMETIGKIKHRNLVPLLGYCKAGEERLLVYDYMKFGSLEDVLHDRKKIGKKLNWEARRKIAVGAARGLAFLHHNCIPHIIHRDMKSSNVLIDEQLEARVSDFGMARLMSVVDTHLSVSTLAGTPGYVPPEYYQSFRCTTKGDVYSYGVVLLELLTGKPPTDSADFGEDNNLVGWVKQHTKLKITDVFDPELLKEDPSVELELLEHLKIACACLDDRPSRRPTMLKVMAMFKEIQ
Method in brief: as §1
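Note: purified Escherichia coli-expressed rice kinase domain construct.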

SMILES	thermal shift delta Tm (LOC_OS01G01410-cb001) [°C]	thermal shift delta Tm (LOC_OS01G02750-cb003) [°C]	thermal shift delta Tm (LOC_OS01G10900-cb004) [°C]	thermal shift delta Tm (LOC_OS01G13800-cb001) [°C]	thermal shift delta Tm (LOC_OS01G14860-cb001) [°C]	thermal shift delta Tm (LOC_OS01G21960-cb002) [°C]	thermal shift delta Tm (LOC_OS01G39600-cb002) [°C]	thermal shift delta Tm (LOC_OS01G48390-cb002) [°C]	thermal shift delta Tm (LOC_OS01G51400-cb002) [°C]	thermal shift delta Tm (LOC_OS01G52050-cb004) [°C]
C=CC(=O)N1CC[C@@H](Oc2nc(Nc3ccc(N4CCC(N5CCN(C)CC5)CC4)cc3)c(C(N)=O)nc2CC)C1 [Naquotinib(ASP8273)]	5.21	1.59	4.44	-0.4	4.17	2.68	1.51	3.38	-0.03	2.34
COc1ccc(C(=O)Nc2sc3c(c2C(N)=O)CCCC3)cc1OC	0.61	0.58	0.36	0.6	0.19	0.49	0.46	0.85	0.45	1.28
COc1ccc2c(c1)[C@]1(C[C@H]1c1ccc3c(/C=C/c4ccc(CN5C[C@@H](C)O[C@@H](C)C5)cc4)n[nH]c3c1)C(=O)N2	1.94	8.4	1.53	-0.69	1.2	0.67	2.15	1.77	1.27	4.31
Cc1ccccc1CN1C2=NCCN2C(=O)C2=C1CCN(Cc1ccccc1)C2 [TIC10 Analogue]	0.06	2.43	0.31	-0.07	0.07	0.85	-3.24	0.44	0.5	-0.27
CN1CCN(c2ccc3nc(-c4c(N)c5c(F)cccc5[nH]c4=O)[nH]c3c2)CC1 [Dovitinib (TKI258) Lactate]	5.96	2.78	4.81	1.06	2.06	3.87	4.79	3.22	1.02	6.95
CCCCCCCCCCCCCCCCn1cc[n+](Cc2ccccc2)c1C	-2.01	-7.84	-4.55	-6.34	-18.6	-3.32	-5.39	-5.85	-9.26	-3.57
CC#CC(=O)N1CC[C@@H](n2c(=O)n(-c3ccc(Oc4ccccc4)cc3)c3c(N)ncnc32)C1 [ONO-4059 (GS-4059) hydrochloride]	0.39	0.39	0.14	-0.37	0.23	0.04	0.11	-0.2	-0.08	-0.56
O=C(Nc1c[nH]nc1-c1nc2ccc(CN3CCOCC3)cc2[nH]1)NC1CC1	5.91	3.78	2.15	-0.38	8.12	3.45	6.02	2.89	0.42	7.67
O=c1sn(-c2cccc3ccccc23)c(=O)n1Cc1ccccc1 [Tideglusib]	0.61	-1.04	-0.23	0.16	0.15	0.39	1.37	0.44	0.24	0.37
CCN1CCN(Cc2ccc(-c3cc4c(N[C@H](C)c5ccccc5)ncnc4[nH]3)cc2)CC1	3.01	0.66	3.11	0.28	0.24	0.28	2.27	0.54	0.24	0.44
Cc1ccc(NC(=O)c2ccc(CN3CCN(C)CC3)cc2)cc1Nc1nc(-c2cccnc2)cs1 [Masitinib (AB1010)]	1.11	0.48	0.92	0.24	0.16	0.26	-0.05	0.15	-0.06	-0.18
COc1cc(Nc2ncc(F)c(Nc3ccc4c(n3)N(COP(=O)(O)O)C(=O)C(C)(C)O4)n2)cc(OC)c1OC [R788 (Fostamatinib) Disodium]	0.8	1.55	0.2	0.19	1.64	1.94	5.17	0.57	0.49	1.51
CCOc1ccn(-c2ccc(F)cc2)c(=O)c1C(=O)Nc1ccc(Oc2ccnc(N)c2Cl)c(F)c1	0.18	1.95	0.48	0.21	3.61	0.65	-0.36	2.33	0.21	0.98
CC#CC(=O)N1CCC[C@H]1c1nc(-c2ccc(C(=O)Nc3ccccn3)cc2)c2c(N)nccn12 [Acalabrutinib (ACP-196)]	0.74	0.55	0.53	0.19	0.36	0.47	0.15	0.22	-0.06	-0.21
CC(C)n1nc(-c2ccc3oc(N)nc3c2)c2c(N)ncnc21	0.59	1.42	0.77	-0.13	0.42	0.3	-0.69	1.9	0.43	0.95
Cc1cc(F)c(Nc2ncnc3cc(OCc4ccccc4)ccc23)cc1O	0.8	2.62	0.6	0.61	0.45	1.56	1.09	1.2	0.81	0.77
O=C(NC(NC(=S)Nc1ccc(F)c([N+](=O)[O-])c1)C(Cl)(Cl)Cl)C(c1ccccc1)c1ccccc1 (stereo not given)	3.6	9.2	2.57	2.31	3.26	3.31	28.9	3.82	1.04	3.03
Cc1cc(Nc2cc(N)ncn2)c(=O)n2c1C(=O)NC21CCCCC1	0.09	0.56	3.66	-0.03	1.91	0.49	-0.58	-0.04	0.24	-0.14
O=C(NOCC(O)CO)c1cc(Br)c(F)c(F)c1Nc1ccc(I)cc1F (stereo not given)	0.9	3.49	1.07	1.05	1.29	1.44	0.76	1.12	0.46	2.46
CNC(=O)CN1CCC(Oc2cc3c(Nc4cccc(Cl)c4F)ncnc3cc2OC)CC1 [Sapitinib (AZD8931)]	0.6	0.72	0.42	-0.22	0.2	0.31	0.43	0.44	-0.05	0.01
